An excerpt weighted towards active compounds, which were near 2.8% of everything screened.
PI4K2A block: PI4K2A (human) kinase inhibition | Q9BTU6 | activity change, negative = inhibition, % at 76.9 µM | 420,000 compounds, 0.13% hits | purified PI4K2A, ADP-Glo luminescence, 1 h; active compounds read low; in the data active means activity change below about -50%; inconclusive means mostly about -30% to -49%;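 further: -100% = wells without enzyme as full effect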
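PI4K2A activity was measured by ADP-Glo luminescence: enzyme (4 ug/mL stock) and phosphatidylinositol (1.2 mM stock) in Tris pH 7.5/MgCl2/EGTA/Triton X-100 buffer were reacted with ATP (300 microM stock) for one hour at ambient temperature.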
Pol eta inh: inhibitors of human DNA polymerase eta | Q9Y253 | 390,000 compounds, 1.2% hits | Potency, µM (series often up to 114 µM), inactives show at the top dose activity change, negative = inhibition, usual class: inhibitors | recombinant Pol eta, fluorescent DNA replication assay; further: potency means the concentration at half of the fitted maximal effect; on the % scale 0 is the no-effect control and ±100 the full control effect
Target sequence (Q9Y253 whole entry, looked up): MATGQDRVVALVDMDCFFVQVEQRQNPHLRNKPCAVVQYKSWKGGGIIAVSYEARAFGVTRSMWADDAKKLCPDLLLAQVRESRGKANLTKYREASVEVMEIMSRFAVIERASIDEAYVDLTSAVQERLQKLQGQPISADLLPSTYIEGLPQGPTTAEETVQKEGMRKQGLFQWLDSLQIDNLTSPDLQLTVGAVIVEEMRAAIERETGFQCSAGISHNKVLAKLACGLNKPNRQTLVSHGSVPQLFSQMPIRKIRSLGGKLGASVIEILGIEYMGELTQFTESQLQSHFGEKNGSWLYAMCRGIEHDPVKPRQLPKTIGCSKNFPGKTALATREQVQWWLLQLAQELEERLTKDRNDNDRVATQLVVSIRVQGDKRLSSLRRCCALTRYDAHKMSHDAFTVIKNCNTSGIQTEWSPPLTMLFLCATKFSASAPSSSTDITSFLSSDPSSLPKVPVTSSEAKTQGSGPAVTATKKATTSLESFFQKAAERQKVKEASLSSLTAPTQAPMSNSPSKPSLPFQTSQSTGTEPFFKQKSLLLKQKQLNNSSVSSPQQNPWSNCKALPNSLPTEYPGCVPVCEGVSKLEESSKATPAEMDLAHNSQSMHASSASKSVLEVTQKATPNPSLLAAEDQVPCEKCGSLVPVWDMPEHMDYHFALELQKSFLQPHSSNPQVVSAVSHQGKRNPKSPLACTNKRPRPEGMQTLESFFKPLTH
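Pol eta (10 nM) was preincubated with compounds for 15 min at room temperature, after which fluorescent replication substrate (50 nM final) was added to start the reaction. Fluorescence was read kinetically at 0 and 10 min.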
Pol beta inh: inhibitors of human DNA polymerase beta; Pol beta primer extension/strand displacement, fluorescence kinetic; Potency, µM (titrated, usually from 114 µM), inactives show at the top dose activity change, negative = inhibition, usual class: inhibitors; 340,000 compounds, 1.3% hits; further: potency means the concentration at half of the fitted maximal effect; on the % scale 0 is the no-effect control and ±100 the full control effect
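Preincubation: enzyme (10 nM) with compound, 15 min, RT. Reaction: substrate added to 50 nM final. Reads: 0 and 10 min. Analysis: normalized, Hill fit.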
POLI inh: blocks human DNA polymerase iota activity. Q9UNA4. Pol iota fluorescent replication assay, 10 min. AID 588590. Potency, µM (titrated, usually from 115 µM), for the others: at the highest dose activity, negative = inhibition, usual class: inhibitors. 390,000 compounds, 1% hits; further: potency means the concentration at half of the fitted maximal effect
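Fluorescent replication assay read twice, at 0 min and 10 min after adding 50 nM (final) substrate. Enzyme (10 nM) and compounds were first incubated 15 min at room temperature; enzyme-free buffer wells were negative controls.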
PI5P4K alpha inh: inhibitors of human PI5P4K alpha; P48426; PI5P4Kalpha enzyme, ADP-Glo luminescence, 60 min; active compounds read low; max response, %; 330,000 compounds, 1.2% hits; AID 652105; active means max response of -50% or lower; inconclusive means between -30% and -50%; inactive means -30% or higher; further: value at the top dose of about 77 µM; on the % scale 0 is the no-effect control and ±100 the full control effect
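Controls without substrate or without enzyme flank wells where PI5P4Kalpha converts substrate using 5 microM ATP (final). Incubation lasts 60 minutes at room temperature; ADP formed is read by ADP-Glo luminescence.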
Pol kappa inh: inhibitors of human DNA polymerase kappa; Potency, µM (doses to about 107 µM), inactives show at the highest dose activity, negative = inhibition, usual class: inhibitors; Q9UBT6; purified Pol kappa, fluorescent DNA synthesis assay, 10 min; AID 588579; 400,000 compounds, 0.53% hits; further: potency means the concentration at half of the fitted maximal effect; on the % scale 0 is the no-effect control and ±100 the full control effect
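Readout: fluorescence, taken kinetically at 0 and 10 min. Conditions: 10 nM Pol kappa, 15 min RT compound preincubation, 50 nM substrate final. Controls: enzyme-free buffer wells.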
An asterisk follows results filed as active; ? = inconclusive; · = no result shown; [ ] = dose if it differs, or a comment. Unless noted, the call rests on the fitted dose curve; in most records, active means well fitted inhibition curve with a large enough effect; inconclusive means small, poorly fitted or top-dose-only effect, or another doubt; inactive means no such curve, though single readings can be large or run the other way.

SMILES	PI4K2A block	Pol eta inh	Pol beta inh	POLI inh	PI5P4K alpha inh	Pol kappa inh
CCOC(=O)CC[C@@H]1CC[C@]2(CCCN(C(=O)c3ccco3)C2)O1	3.2	·	·	·	·	·
COc1cc(C2CC(=O)Nc3c2c(=O)n(C)c2ncnn32)cc(OC)c1OC (stereo not drawn)	-6.6	-3.6%	-12.1%	50.1µM*	·	-7.1%
CC1=C(C(=O)N(C(C)C)C(C)C)CC(CC(=O)NC(c2ccccc2)c2ccccc2)C(=O)N1Cc1ccc(C(C)(C)C)cc1 (stereo not drawn)	-2.2	·	·	·	-3.4	·
Cc1[nH]c2ccccc2c1/C=N/NC(=O)c1ccc(N)cc1	2.2	-16.8%	20µM*	-5.6%	-24.5	-4.9%
NS(=O)(=O)c1ccc(NC(=O)COc2cccc3ccccc23)cc1	3.4	79.4µM*	-19.5%	89.1µM*	-9.0	-5.6%
CCCN(CCC)c1ccc(/C=C/c2sc3ccccc3[n+]2CCCCI)cc1	·	·	·	79.4µM*	·	?
COc1cc(C(=O)OC(COCCC(C)C)CN2CCOCC2)cc(OC)c1OC (stereo not drawn)	0.9	·	·	·	·	·
O=C1OC(c2cccs2)=N/C1=C\c1ccc(-c2ccccc2Cl)o1	4.0	-29.6%	?	?	·	-12.5%
O=C(NCc1ccccc1)C1(C(=O)C2CC2)CC(c2ccccn2)=NO1 (stereo not drawn)	-2.3	·	·	·	·	·
CCOc1ccc(NC(=O)CN(c2ccc(C)cc2)S(=O)(=O)c2cccs2)cc1	0.9	-14.3%	0.3%	18.5%	·	-4.4%
CC1CCc2c(sc3ncnc(SCC(=O)Nc4ccc(C(=O)O)cc4)c23)C1 (stereo not drawn)	4.5	-18.9%	25.5%	72.4%	-67.2*	0.3%
O=C1c2cc(O)cc(O)c2OC[C@@H]1c1ccc(O)c(O)c1	·	·	·	·	·	15µM*
CCOc1cccc(NC(=O)Cc2cccs2)c1	-17.2	-16.5%	20.4%	-13.5%	-2.1	-7.7%
O=C(NC(NC(=S)Nc1ccccc1C(=O)O)C(Cl)(Cl)Cl)c1ccccc1 (stereo not drawn)	-3.4	-14.3%	33.5%	53.1%	-58.2*	3.7%
CCN(CCO)c1ncnc2c1sc1nc(C(C)C)c3c(c12)CC(C)(C)OC3	-3.2	-10.5%	17.6%	?	3.6	-17.9%
COC(=O)C1=C(C)N(CCCC(=O)O)C(=O)NC1c1cccs1 (stereo not drawn)	2.4	-6.9%	25.8%	12.2%	-72.6*	7.9%
Cc1ccc(Nc2nnc(SCC(=O)c3ccc(O)cc3O)s2)cc1	2.5	1.3%	?	?	-55.7*	-18.5%
CCCCC(=O)O[C@]1(C(=O)CO)[C@@H](C)C[C@H]2[C@@H]3CCC4=CC(=O)C=C[C@]4(C)[C@@]3(F)[C@@H](O)C[C@@]21C	-1.8	·	·	·	·	·
Cn1c(O)c(/C=C2\C=Nc3ccccc32)sc1=Nc1ccc(C(=O)O)cc1	-2.8	?	-0.1%	?	-65.6*	3.4%
CCn1c(Cc2cccs2)nnc1SCC(=O)Nc1ccc(Cl)cc1C	-2.2	·	·	·	·	·
CCN(CC)C(=O)CC(c1cc(OC)c(OC)c(OC)c1)c1c(OC)cc(OC)c2ccc(=O)oc12 (stereo not drawn)	-0.7	-1.9%	5.1%	-24.3%	1.4	-10.5%
CC(C(O)c1ccccc1)N(C)CCOC(c1ccccc1)c1ccccc1 (stereo not drawn)	-0.3	·	·	·	·	·
N#Cc1ncc(Cc2ccccc2)nc1C#N	-3.6	39.8µM*	6.5%	32.8%	?	-12.6%
CCCn1c(CCC(=O)O)ccc1-c1ccc(OC)cc1	-1.7	?	25.1µM*	5.9%	·	-4.2%[60.1 µM]
C[C@@H]1C(=O)N(S(=O)(=O)c2ccccc2[N+](=O)[O-])[C@H]1c1ccc(-c2ccccc2)cc1	·	·	·	-29.5%	·	-3.7%
CCCC(=O)Oc1ccc2[nH]c(C(=O)c3cc4ccccc4[nH]3)cc2c1	·	·	·	49.4%	·	3.0%
COc1ccccc1Cn1c(CNS(=O)(=O)c2ccccc2Cl)nc2cccnc21	-2.0	-10.6%	15.5%	16.0%	·	-5.5%[60.1 µM]
NS(=O)(=O)c1ccc2c(c1)C(=NO)c1cc(S(N)(=O)=O)ccc1-2	-4.9	-12.5%	?	24.7%	-7.8	4.1%
COc1ccc(CN2C(=O)CSCCC2(C)c2nnnn2-c2c(C)cccc2C)cc1 (stereo not drawn)	0.0	·	·	·	·	·

Screening data: PubChem BioAssay, National Center for Advancing Translational Sciences (NCATS)
